In all, about 39,000 sequences were measured (“fluorescence intensity (a.u.)”: median about 4,300, highest 2% from about 39,000 on). This excerpt belongs to a sample that is enriched for the highest values.

Experimental findings from paper PMC7819943, “Rice protein-binding microarrays: a tool to detect cis-acting elements near promoter regions in rice” are described below.

The target in this experiment is T1, OsSMF1 (Oryza sativa, UniProt Q6ZLB0 1-436).
T1 sequence: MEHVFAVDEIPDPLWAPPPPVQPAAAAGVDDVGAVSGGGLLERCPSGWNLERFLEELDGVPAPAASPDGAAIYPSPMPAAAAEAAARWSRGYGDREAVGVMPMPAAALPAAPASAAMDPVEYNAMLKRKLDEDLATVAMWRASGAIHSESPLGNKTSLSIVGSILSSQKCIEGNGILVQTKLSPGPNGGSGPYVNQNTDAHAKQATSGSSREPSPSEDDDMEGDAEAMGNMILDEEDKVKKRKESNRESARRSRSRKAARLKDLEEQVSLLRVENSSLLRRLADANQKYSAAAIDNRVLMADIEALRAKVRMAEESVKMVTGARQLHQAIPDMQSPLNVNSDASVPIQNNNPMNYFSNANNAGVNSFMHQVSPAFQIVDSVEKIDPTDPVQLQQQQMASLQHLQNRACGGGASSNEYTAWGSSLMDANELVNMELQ
The experiment in a line: protein-binding microarray (RPBM); PBS, 2% BSA, 51.3 ng/ul salmon testes DNA, 50 uM zinc acetate, 200 nM TF, 25 C, 1 h; high values mean tight binding. Particulars: protein: recombinant; tags: N-terminal polyhistidine and DsRed monomer fusion (pET32a); chain copies: 2; label: CyDye5-dUTP incorporated in the synthesized complementary strand; 3' TTTTT single-stranded linker to array surface; dsDNA, one strand shown. In a few lines: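 The binding signal is fluorescence intensity per feature, in arbitrary units, read on an Axon 4000B scanner. Polyhistidine- and DsRed-tagged transcription factors (N-terminal fusions) from E. coli BL21-CodonPlus were purified on Ni–NTA and applied at 200 nM for 1 h at 25 °C to a double-stranded, BSA-blocked custom Agilent array in buffer with 50 µM zinc acetate.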
“ACATGGGGAAAACCAGGGACTAAAACTGTAATCAAACAGTCGGAGTCACCTAGTGCAG”: the binding signal was 29500 fluorescence intensity (a.u.). With “GGCACTATAGATGTTTGGTTTCGCTGACGTGGCATTCTAGCGGAGTCACCTAGTGCAG” the figure was 49000 fluorescence intensity (a.u.); with “GATGTTACGCGTGTAATGGTGTGTGCGTGTATATACTTTGCGGAGTCACCTAGTGCAG”, 7330 fluorescence intensity (a.u.).

“ATTTGGGCGGCAAGCTGACGTGGCACACGGCGTCATGACTCGGAGTCACCTAGTGCAG”: the binding signal was 18100 fluorescence intensity (a.u.).

Take “ATGAATGACCCTGCGACAACAAACCACATCATATCATGCGCGGAGTCACCTAGTGCAG”: the binding signal is 3740 fluorescence intensity (a.u.). With “ATTCACAGGCCTTTCTTAATTAAAACGGTAGATGGAGCAACGGAGTCACCTAGTGCAG” the figure was 28400 fluorescence intensity (a.u.); with “CGCCGGCACAGCGACATAGCTGACGTCGACGATGCTCACTCGGAGTCACCTAGTGCAG”, 5350 fluorescence intensity (a.u.); with “TGAGGATGCAAGAGAATCCTAAAAGGTAAGGCAGCATGCACGGAGTCACCTAGTGCAG”, 44100 fluorescence intensity (a.u.).

Take “CACGCCAACGCCCAAGCCCACCAACCCAAGTTGAGTCGTGCGGAGTCACCTAGTGCAG”: the binding signal is 3360 fluorescence intensity (a.u.).

On to “ATCAAAGAGGATTCTGTATTGTATTGGCAACAACCGAAAACGGAGTCACCTAGTGCAG”, for which the binding signal was 13800 fluorescence intensity (a.u.). Under “CTCAAAACCACACCGTTAAATGTTTTACCCTACTCTCGTACGGAGTCACCTAGTGCAG” stands 39200 fluorescence intensity (a.u.). With “ATTTGATAAATGGGATGCCACGTGTACACCACGTCAACAGCGGAGTCACCTAGTGCAG” the figure was 31000 fluorescence intensity (a.u.); with “TAATTGTGATCAAAATTGTAACAAATGCACGGTCATTAAGCGGAGTCACCTAGTGCAG”, 3320 fluorescence intensity (a.u.); with “CGCCCAGGACGTCATGCCGGAGCTGGCCATGGTCACCGCGCGGAGTCACCTAGTGCAG”, 4070 fluorescence intensity (a.u.). With “TTATAATATATATAATAAATAAATGTATGTTTACTTATAGCGGAGTCACCTAGTGCAG” the figure was 19300 fluorescence intensity (a.u.); with “TCCAAATCCTATGAAATTCCTATGGAAATCCACGTTGCATCGGAGTCACCTAGTGCAG”, 7670 fluorescence intensity (a.u.). “ATATTTAACAACGGATCAAATGATAGGAAAATAATTAATACGGAGTCACCTAGTGCAG”: the binding signal is 4700 fluorescence intensity (a.u.). Under “TTTCTGTGACGGCCCGCGTAGCTTCGGAGGAAGCGACCACCGGAGTCACCTAGTGCAG” stands 47700 fluorescence intensity (a.u.); under “CGGGAGAGAGATCAGATGCGGCATGGCGTGGCCGTGGCGTCGGAGTCACCTAGTGCAG”, 3380 fluorescence intensity (a.u.); under “TTTTCGGATCAAATTGCCACGTAAGCGCCACGTCAGATGACGGAGTCACCTAGTGCAG”, 16000 fluorescence intensity (a.u.). Under “ATTGCTTTATATGGTTATTTAAGTTTATTTTGCATCCCTACGGAGTCACCTAGTGCAG” stands 22600 fluorescence intensity (a.u.). Under “CTGAATTTGACTCTTGGATGGTGACTATGATGTCCAAGTACGGAGTCACCTAGTGCAG” stands 45100 fluorescence intensity (a.u.); under “TAGTACCAAAGTATTTGTGTGTCACTATGATGTCCTGCCTCGGAGTCACCTAGTGCAG”, 6010 fluorescence intensity (a.u.). On to “TCATTTCTAATGTAAATTATCTTTTGCGTAAGTAATTTCTCGGAGTCACCTAGTGCAG”, for which the binding signal is 3230 fluorescence intensity (a.u.).

In the case of “TCCTTCTTCCTTGGCCTCTTCCTAATGACAAGCCCTTGCGCGGAGTCACCTAGTGCAG”, the binding signal was 3610 fluorescence intensity (a.u.). “CACAAATGAAGAAACAAGGTGTTGCATCACCAGTCATGGGCGGAGTCACCTAGTGCAG”: the binding signal is 6740 fluorescence intensity (a.u.). Under “GCTCCTCCCGTGCCGCCGCCGTCTCGCGCCAGTGCGTCTCCGGAGTCACCTAGTGCAG” stands 3330 fluorescence intensity (a.u.); under “TGTTGTGCTGGTTGGTTCCAGATCTAACAGTGACAGTGCGCGGAGTCACCTAGTGCAG”, 4380 fluorescence intensity (a.u.); under “GTCGCCGCCGCTCCTCCACCCCACGTGCCCCTCGTGGTGGCGGAGTCACCTAGTGCAG”, 4350 fluorescence intensity (a.u.). Under “GCCGGCGACGCTGCCGCCGTCACCACTACCGCTGCCGCGGCGGAGTCACCTAGTGCAG” stands 4140 fluorescence intensity (a.u.); under “ACTATGGATATCTGTTTTAGCTGACATGGCATCCTACTCACGGAGTCACCTAGTGCAG”, 8140 fluorescence intensity (a.u.).

In the case of “ATATTCATATGACATGACACGTAAATGTCACGTAGGATATCGGAGTCACCTAGTGCAG”, the binding signal was 3700 fluorescence intensity (a.u.).

Consider “GACGCATGCACGCCGCCACGTCGCGCGCCATGGCCACCCCCGGAGTCACCTAGTGCAG”, for which the binding signal is 9700 fluorescence intensity (a.u.). In the case of “GGGCTCCATAATAGAGTGCCACACTAGCATGTTACGATATCGGAGTCACCTAGTGCAG”, the binding signal is 3510 fluorescence intensity (a.u.). Under “GGCGGTGCTGGTGGAGGCGGTGGTCTCGGAGGTGGAGCAGCGGAGTCACCTAGTGCAG” stands 46000 fluorescence intensity (a.u.); under “TTTAATTCAAATGCCAGCTAAGCGCTACGTCAACCCTACACGGAGTCACCTAGTGCAG”, 15500 fluorescence intensity (a.u.); under “GAATCAGTAAATAAAGCGCTAGGTTTAATGATGTCATGGACGGAGTCACCTAGTGCAG”, 6840 fluorescence intensity (a.u.). With “ATGTCGAAAGGCCTATATGGGCCAGATGATGTGTCCAGGGCGGAGTCACCTAGTGCAG” the figure was 34600 fluorescence intensity (a.u.). Under “ACATGTGGGTCCTGTTGACATGTAGGTGCCACCTTGGCATCGGAGTCACCTAGTGCAG” stands 4440 fluorescence intensity (a.u.).

As to “GAGTTGAGTTTAGACTTTCTAGAGTGGTATATGTATGTTTCGGAGTCACCTAGTGCAG”, the binding signal was 40900 fluorescence intensity (a.u.). Under “GGCGGCAGCGACGGCGGAGGCGAGGGAGGGGAGGCGGCGGCGGAGTCACCTAGTGCAG” stands 3930 fluorescence intensity (a.u.); under “CCAACCCATCTCCACCGTCCATCTCCATCCGACGCCTCCCCGGAGTCACCTAGTGCAG”, 24300 fluorescence intensity (a.u.).
